From PubChem BioAssay AID2284167 (EPA ToxCast) come the findings set out here.

Each structure is given as a SMILES string. Inconclusive results are not listed. The source made the active and inactive calls. The calls were made as follows: active = hit-call score of the fitted dose curve at least 0.9, where 1 is the maximum; inconclusive = response in the unintended direction; inactive = score below 0.9.

A word on the AC50: it is the midpoint of the concentration-response curve, whichever way the signal moves.

Chain of human Neurotensin Receptor NT1 Agonism, NTSR1 (gene 4923) (P30989 whole entry, looked up): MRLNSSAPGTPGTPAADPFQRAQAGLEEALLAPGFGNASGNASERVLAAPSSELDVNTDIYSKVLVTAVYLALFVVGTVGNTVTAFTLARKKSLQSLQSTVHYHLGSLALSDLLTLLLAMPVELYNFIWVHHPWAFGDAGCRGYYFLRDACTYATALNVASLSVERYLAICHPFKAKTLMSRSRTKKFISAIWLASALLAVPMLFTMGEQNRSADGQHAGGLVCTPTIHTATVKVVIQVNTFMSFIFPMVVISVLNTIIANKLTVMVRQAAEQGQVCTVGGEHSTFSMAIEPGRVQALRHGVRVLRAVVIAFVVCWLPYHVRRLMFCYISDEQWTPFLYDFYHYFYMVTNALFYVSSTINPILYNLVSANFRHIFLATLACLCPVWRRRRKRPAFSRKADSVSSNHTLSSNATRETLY

For this assay, the target named is human Neurotensin Receptor NT1 Agonism, NTSR1 (gene 4923) (UniProt P30989). Description: ERF_FR_GPCR_hNTSR1: Eurofins (ERF) G Protein-Coupled Receptor (GPCR) Radioligand Binding LeadHunter Assay for human Neurotensin Receptor NT1 Agonism. As to the method:
ERF_FR_GPCR_hNTSR1 is a biochemical, single-readout assay that uses extracted gene-proteins in a cell-free assay. Measurements were taken 1 hour after chemical dosing in a 96-well plate. See NT1 Human Neurotensin GPCR Binding (Agonist Radioligand) Assay, Cerep.ERF_FR_GPCR_hNTSR1 is an assay component calculated from the ERF_FR_GPCR_hNTSR1 assay. It is designed to measure radioligand binding using a type of binding reporter as detected by scintillation counting with radiometry technology.Data from the assay component ERF_FR_GPCR_hNTSR1 was analyzed at the assay endpoint, ERF_FR_GPCR_hNTSR1, in the positive analysis fitting direction relative to DMSO as the negative control and baseline of activity. Using a type of binding reporter, gain-of-signal activity can be used to understand changes in binding as they relate to gene NTSR1. To generalize the intended target to other relatable targets, this assay endpoint is annotated to the gpcr intended target family, where the subfamily is neurotensin.
Human cells are incubated for 60 minutes at 4 C with [125I]Tyr3-neurotensin ligand (0.05 nM) and neurotensin as control inhibitor. Test Sample Requirements: Minimum for 1) Screen: 60 ul of 10 mM stock -OR- 1 mg (pre-weighed) for 10 uM final testing. 2) Dose Response: 90 ul of 10 mM stock -OR- 1 mg (pre-weighed) for a top concentration at 10 uM.
As to `O=C(/C=C/c1ccc(O)cc1)CC(=O)/C=C/c1ccc(O)cc1`, the AC50 was 2.99 µM (active).
